Measurements reported in PubChem BioAssay (NCATS).
Records with an inconclusive call do not appear. Calls of active or inactive are those of the source. Calls come from the whole dose curve; as a rule, active = well fitted curve in the direction sought with a large enough effect; inconclusive = small, poorly fitted or top-dose-only effect, or another doubt; inactive = no such curve, though single readings can be large; an effect the other way counts as inactive or inconclusive.

How the values were obtained:
[1] = Quantitative High-Throughput drug screen in 47 multiple myeloma cell lines against the NCATS MIPE library collection: FR4_PLB cell viability assay (AID 1918924; note: nearly all actives have a fitted effect of over 35% in size; note: potency is the fitted concentration of half-maximal effect)
Summary of the method: (§1)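 Myeloma cells (500 per well) were exposed to MIPE 4.0 compounds by pin transfer and incubated 48 hours at 37C, 5% CO2. Viability was read as ATP by CellTiter-Glo luminescence, normalised to DMSO (100%) and media-only (0%) wells.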

[2] = Quantitative High-Throughput drug screen in 47 multiple myeloma cell lines against the NCATS MIPE library collection: Delta47_JCRB cell viability assay (AID 1918925; note: nearly all actives have a fitted effect of over 45% in size; note: potency is the fitted concentration of half-maximal effect)
Summary of the method: (§2)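 qHTS of the MIPE 4.0 collection: 500 myeloma cells/well, 48 h drug exposure at 37C in 5% CO2, then CellTiter-Glo for 5 min at room temperature before luminescence reading.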

[3] = Quantitative High-Throughput drug screen in 47 multiple myeloma cell lines against the NCATS MIPE library collection: AMO1_DSMZ cell viability assay (AID 1918927; note: nearly all actives have a fitted effect of over 30% in size; note: potency is the fitted concentration of half-maximal effect)
Summary of the method: as §2

[4] = Quantitative High-Throughput drug screen in 47 multiple myeloma cell lines against the NCATS MIPE library collection: ARP1_JJKsccF8 cell viability assay (AID 1918928; note: nearly all actives have a fitted effect of over 40% in size; note: potency is the fitted concentration of half-maximal effect)
Summary of the method: (§3)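 Viability screen: myeloma cells (500/well) incubated 48 h at 37 °C, humidified 5% CO2, with pinned library compounds; CellTiter-Glo added, luminescence read; DMSO wells set 100%, medium-only wells 0%.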

[5] = Quantitative High-Throughput drug screen in 47 multiple myeloma cell lines against the NCATS MIPE library collection: Karpas620_DSMZ cell viability assay (AID 1918959); note: nearly all actives have a fitted effect of over 30% in size; note: potency is the fitted concentration of half-maximal effect
Summary of the method: as §1

[6] = Quantitative High-Throughput drug screen in 47 multiple myeloma cell lines against the NCATS MIPE library collection: KHM11_PLB cell viability assay (AID 1918962); note: nearly all actives have a fitted effect of over 35% in size; note: potency is the fitted concentration of half-maximal effect
Summary of the method: as §1

[7] = Quantitative High-Throughput drug screen in 47 multiple myeloma cell lines against the NCATS MIPE library collection: JIM3_ECACC cell viability assay (AID 1918963; note: nearly all actives have a fitted effect of over 35% in size; note: potency is the fitted concentration of half-maximal effect)
Summary of the method: as §1

[8] = Quantitative High-Throughput drug screen in 47 multiple myeloma cell lines against the NCATS MIPE library collection: INA6_PLB cell viability assay (AID 1918965; note: nearly all actives have a fitted effect of over 55% in size; note: potency is the fitted concentration of half-maximal effect)
Summary of the method: (§4)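 CellTiter-Glo ATP luminescence gave viability after 48 h compound treatment at 37C of 500 multiple myeloma cells per well. Normalisation used DMSO-only wells as 100% and media-only wells as 0% viability; primary qHTS of approved and investigational drugs.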

[9] = Quantitative High-Throughput drug screen in 47 multiple myeloma cell lines against the NCATS MIPE library collection: Karpas25_ECACC cell viability assay (AID 1918968; note: nearly all actives have a fitted effect of over 35% in size; note: potency is the fitted concentration of half-maximal effect)
Summary of the method: as §2

[10] = Quantitative High-Throughput drug screen in 47 multiple myeloma cell lines against the NCATS MIPE library collection: KMS27_JCRB cell viability assay (AID 1918970); note: nearly all actives have a fitted effect of over 30% in size; note: potency is the fitted concentration of half-maximal effect
Summary of the method: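 CellTiter-Glo luminescence after 48 h drug exposure at 37 °C; 500 cells/well, 1536-well format, pin-tool compound addition; DMSO = 100%, media-only = 0% viability.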

[11] = Quantitative High-Throughput drug screen in 47 multiple myeloma cell lines against the NCATS MIPE library collection: KMS12BM_JCRB cell viability assay (AID 1918971)
Summary of the method: as §2

[12] = Quantitative High-Throughput drug screen in 47 multiple myeloma cell lines against the NCATS MIPE library collection: KMS12PE_JCRB cell viability assay (AID 1918972); note: nearly all actives have a fitted effect of over 30% in size; note: potency is the fitted concentration of half-maximal effect
Summary of the method: as §4

[13] = Quantitative High-Throughput drug screen in 47 multiple myeloma cell lines against the NCATS MIPE library collection: KMS20_JCRB cell viability assay (AID 1918973); note: nearly all actives have a fitted effect of over 45% in size; note: potency is the fitted concentration of half-maximal effect
Summary of the method: as §2

[14] = Quantitative High-Throughput drug screen in 47 multiple myeloma cell lines against the NCATS MIPE library collection: EJM_DSMZ cell viability assay (AID 1918926; note: nearly all actives have a fitted effect of over 30% in size; note: potency is the fitted concentration of half-maximal effect)
Summary of the method: as §2

[15] = Quantitative High-Throughput drug screen in 47 multiple myeloma cell lines against the NCATS MIPE library collection: JJN3_DSMZ cell viability assay (AID 1918966; note: potency is the fitted concentration of half-maximal effect; nearly all actives have a fitted effect of over 50% in size)
Summary of the method: as §2

[16] = Quantitative High-Throughput drug screen in 47 multiple myeloma cell lines against the NCATS MIPE library collection: KMM1_JCRB cell viability assay (AID 1918960); note: nearly all actives have a fitted effect of over 30% in size; note: potency is the fitted concentration of half-maximal effect
Summary of the method: as §3

[17] = Quantitative High-Throughput drug screen in 47 multiple myeloma cell lines against the NCATS MIPE library collection: ARD_JJKsccE7 cell viability assay (AID 1918929)
Summary of the method: as §2

[18] = Quantitative High-Throughput drug screen in 47 multiple myeloma cell lines against the NCATS MIPE library collection: JIM1_ECACC cell viability assay (AID 1918964; note: potency is the fitted concentration of half-maximal effect)
Summary of the method: as §2

[19] = Quantitative High-Throughput drug screen in 47 multiple myeloma cell lines against the NCATS MIPE library collection: H1112_PLB cell viability assay (AID 1918967; note: nearly all actives have a fitted effect of over 30% in size; note: potency is the fitted concentration of half-maximal effect)
Summary of the method: as §2

[20] = Quantitative High-Throughput drug screen in 47 multiple myeloma cell lines against the NCATS MIPE library collection: Karpas417_ECACC cell viability assay (AID 1918961); settings: Karpas417 myeloma viability, CellTiter-Glo ATP luminescence, 48 h; viability (% of DMSO): at 45.8 µM (top of the series); note: potency is the fitted concentration of half-maximal effect
Summary of the method: as §4

Measured: Potency

Oc1ccc(C2CCN(c3ccnc4ccccc34)CC2)cc1O
active: [1] 14.8 µM | [2] 9.35 µM | [3] 18.7 µM | [4] 23.5 µM | [5] 16.6 µM | [6] 8.33 µM | [7] 11.8 µM | [8] 7.43 µM | [9] 7.43 µM | [10] 18.7 µM | [11] 16.6 µM | [12] 18.7 µM | [13] 18.7 µM

O=c1cc(-c2ccc(O)cc2)oc2cc(O)cc(O)c12
active: [1] 23.5 µM | [2] 10.5 µM | [14] 4.18 µM | [4] 20.9 µM | [15] 3.32 µM | [9] 10.5 µM | [11] 13.2 µM

CCC(=O)O[C@]1(C(=O)CO)CC[C@H]2[C@@H]3CCC4=CC(=O)CC[C@]4(C)[C@@H]3CC[C@@]21C
inactive: [1] | [2] | [14] | [3] | [5] | [16] | [6] | [7] | [10] | [12]

CCn1cc(C(=O)O)c(=O)c2ccc(C)nc21
inactive: [1] | [2] | [14] | [17] | [5] | [16] | [7] | [18] | [19] | [10] | [12]

COc1cc(NC(=O)c2ccc(-c3ccc(Cl)cc3)o2)cc(OC)c1
active: [2] 2.35 µM | [3] 7.43 µM | [5] 20.9 µM | [16] 16.6 µM | [20] 2.96 µM | [6] 14.8 µM | [7] 11.8 µM | [8] 8.33 µM | [19] 2.96 µM | [9] 2.96 µM | [12] 20.9 µM
inactive: [1] | [14]

N[C@@]1(C(=O)O)CS(=O)(=O)[C@H]2[C@H](C(=O)O)[C@H]21
inactive: [1] | [14] | [5]
active: [2] 9.35 µM | [8] 14.8 µM

C[C@]12CC[C@@H]3c4ccc(O)cc4CC[C@H]3[C@H]1C[C@@H](O)[C@H]2O
active: [2] 2.64 µM | [3] 18.7 µM | [4] 9.35 µM | [5] 18.7 µM
inactive: [1] | [20] | [7] | [9] | [13]

Cc1ccc(C(=O)Nc2cccc(C(F)(F)F)c2)cc1Nc1nc(-c2cccnc2)nc2c1cnn2C
active: [1] 9.35 µM | [2] 5.26 µM | [14] 18.7 µM | [4] 10.5 µM | [6] 13.2 µM | [7] 10.5 µM | [8] 11.8 µM | [19] 14.8 µM | [9] 13.2 µM | [11] 13.2 µM | [13] 8.33 µM
inactive: [17] | [5] | [16] | [18] | [10] | [12]

COc1cc(Nc2ncc(F)c(Nc3ccc4c(n3)NC(=O)C(C)(C)O4)n2)cc(OC)c1OC
active: [1] 20.9 µM | [2] 1.18 µM | [4] 5.9 µM | [7] 0.935 µM | [8] 1.18 µM | [9] 1.66 µM | [10] 11.8 µM | [13] 1.05 µM
inactive: [3] | [5]

C[C@@H]1CCN(C(=O)CC#N)C[C@H]1N(C)c1ncnc2[nH]ccc12
inactive: [1] | [2] | [14] | [5] | [16] | [20] | [7] | [19] | [9] | [12]

CC1(C)CCC[C@@]2(C)[C@@H]1CC[C@@]1(C)OC(=O)C[C@H]21
active: [1] 14.8 µM | [12] 14.8 µM
inactive: [2] | [14] | [4] | [5] | [16] | [6] | [7] | [18] | [8] | [19] | [9]

COc1cccc2c1CCCC2CCCN1CCN(C2CCCCC2)CC1 (centres undefined)
active: [1] 23.5 µM | [2] 16.6 µM | [3] 23.5 µM | [4] 18.7 µM | [5] 18.7 µM | [16] 18.7 µM | [6] 18.7 µM | [7] 23.5 µM | [8] 16.6 µM | [15] 20.9 µM | [9] 18.7 µM | [10] 16.6 µM | [11] 23.5 µM | [12] 16.6 µM

O=C(Nc1ccccc1-c1cn2c(CN3CCNCC3)csc2n1)c1cnc2ccccc2n1
active: [1] 9.35 µM | [2] 4.69 µM | [14] 20.9 µM | [4] 23.5 µM | [6] 8.33 µM | [7] 33.2 µM | [18] 2.96 µM | [8] 9.35 µM | [19] 9.35 µM | [9] 5.9 µM | [11] 10.5 µM | [13] 2.96 µM
inactive: [5] | [16] | [10] | [12]

O=C1C[C@@H](c2ccc(O)cc2)Oc2cc(O)cc(O)c21
inactive: [1] | [2] | [14] | [4] | [5] | [6] | [7] | [18] | [19] | [12]
active: [10] 0.0118 µM
